Counter-ions that a name gives are not always drawn. In all, about 1,000 compounds were measured (“cFRET/donor change relative to DMSO, normalised to beta-lapachone positive control (supercomplex I-IV assembly)”: median about 0.18, lowest 2% from about -1 on). What follows is part of a selection rich in the lowest values, with near analogues and random picks from the rest.

This test has as its system C2C12 (NDUFB8-AcGFP / COX8A-DsRed-Monomer FRET reporter). Description: cFRET/donor change relative to DMSO, normalised to beta-lapachone positive control (supercomplex I-IV assembly) (fraction of beta-lapachone effect); higher = more respiratory supercomplex assembly. The note with it: 40 µM; 24 h. The procedure:
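Cells were treated with 40 uM compound for 24 h and imaged on an IN Cell Analyzer 6000. Corrected FRET was divided by donor signal (cFRET/donor) and measured in two replicate experiments. The score is (mean cFRET/donor of compound - mean DMSO) / (mean beta-lapachone 40 uM - mean DMSO). Compounds flagged for prominent cell death, abnormal morphology or decreased cell number were excluded.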
For the compound `NS(=O)(=O)c1ccc(-n2nc(C(F)(F)F)cc2-c2ccc(Cl)cc2)cc1`, the cFRET/donor change amounted to 0.219. Take `Cc1cc2c(cc1Cl)N(C(=O)Nc1cccc3ncccc13)CC2`: the cFRET/donor change is -0.136. With `O=C(O)c1cc(=O)c2ccccc2[nH]1` [Kynurenic acid], the cFRET/donor change was -0.161. The value for `COc1cc2nc(N3CCCN(C)CC3)nc(NC3CCN(Cc4ccccc4)CC3)c2cc1OC` was 0.186; that for `Cc1ccc(S(=O)(=O)/C=C/C#N)cc1` was 0.324.

`CC(C)[C@H](N)C(=O)OCC(CO)OCn1cnc2c(=O)[nH]c(N)nc21` (stereo partly drawn) [Valganciclovir hydrochloride hydrate] registered a cFRET/donor change of -0.064.

In turn, `CC(C(O)c1ccc(O)cc1)N1CCC(Cc2ccccc2)CC1` (stereo not drawn) [Ifenprodil tartrate] had a cFRET/donor change of 0.529.

`CN1C2CCCC1CC(NC(=O)c1nn(C)c3ccccc13)C2` (stereo not drawn) [Granisetron hydrochloride] displayed a cFRET/donor change of 0.333. `CCOc1ncc(S(=O)(=O)N2CCN(CC)CC2)cc1-c1nc(=O)c2nn(CCOC)c(CC)c2[nH]1` [Gisadenafil besylate salt] had a cFRET/donor change of 0.0753. The value for `Cc1cccc(-c2[nH]ncc2-c2ccc3ncccc3n2)n1` was 0.0385; that for `O=C(CCCCCN1CCN(c2ccccc2-c2ccccc2)CC1)NC1CCCc2ccccc21` (stereo not drawn) [LP 12 hydrochloride hydrate] was 1.51. `Cc1cccc(C)c1NC(=O)C(C)N` (stereo not drawn) [Tocainide hydrochloride] came in with a cFRET/donor change of 0.415. The value for `CN(C)C[C@H](O)Cn1c2ccc(Br)cc2c2cc(Br)ccc21` (racemic) [Wiskostatin] was 0.951; that for `Clc1ccc(N2CCN(Cc3cc4ccccn4n3)CC2)cc1` was 0.359. The value for `C=CC1=C(C)c2cc3[nH]c(cc4nc(cc5[nH]c(cc1n2)c(C)c5CCC(=O)O)C(CCC(=O)O)=C4C)c(C)c3C=C` [Protoporphyrin IX disodium] was 3.12; that for `CC(C)(C)c1cc(/C=C(\C#N)C(N)=S)cc(C(C)(C)C)c1O` [Tyrphostin AG 879] was -2.01; that for `COc1ccc(S(=O)(=O)Nc2nc(-c3cccc([N+](=O)[O-])c3)cs2)cc1OC` was 0.458. In the case of `CCN1CCCC1CNC(=O)c1cc(S(N)(=O)=O)ccc1OC` (single isomer, unassigned; (-)) [(-)-Sulpiride], the cFRET/donor change is 0.312.

Compound `COc1ccccc1CNC1CCCNC1c1ccccc1` (stereo not drawn) gave a cFRET/donor change of 0.266. For the compound `Cc1cc(Cl)ccc1OCCCC(=O)NO` [Droxinostat], the cFRET/donor change is 0.131.

In turn, `Nc1ccc(-c2ccc3ccccc3n2)cc1` [BF-170 hydrochloride] gave a cFRET/donor change of -0.429. Compound `O=C1c2c(O)ccc(O)c2C(=O)c2c(NCCNCCO)ccc(NCCNCCO)c21` [Mitoxantrone] yielded a cFRET/donor change of 0.111. With `CCN(CC)CCCC(C)Nc1c2ccc(Cl)cc2nc2ccc(OC)cc12` (stereo not drawn) [Quinacrine dihydrochloride] the figure was -4.52. Compound `COc1ccc(C2(O)OC(=O)C(c3ccc4c(c3)OCO4)=C2Cc2cc(OC)c(OC)c(OC)c2)cc1` (stereo not drawn) registered a cFRET/donor change of 0.173. Take `CC[C@H]1OC(=O)[C@H](C)[C@@H](O[C@H]2C[C@@](C)(OC)[C@@H](O)[C@H](C)O2)[C@H](C)[C@@H](O[C@@H]2O[C@H](C)C[C@H](NC)[C@H]2O)[C@](C)(O)C[C@@H](C)CN(C)[C@H](C)[C@@H](O)[C@]1(C)O`: the cFRET/donor change was 0.325. With `N[C@@H](CCCC(=O)O)C(=O)O` [L-2-aminoadipic acid] the figure was -0.139; with `CCCc1nn(C)c2c(=O)[nH]c(-c3cc(S(=O)(=O)N4CCN(C)CC4)ccc3OCC)nc12` [Sildenafil citrate salt], 0.123; with `N=C(N)NC(=O)c1nc(Cl)c(N)nc1N` [Amiloride hydrochloride], -0.0692. The value for `CCCCCCCCCCCCCCC[C@H](O)[C@H](N)CO` (racemic) [DL-erythro-Dihydrosphingosine] was 0.48; that for `Cc1c(-c2ccc(-c3ccccc3F)cc2)nc2ccc(F)cc2c1C(=O)O` [Brequinar sodium salt hydrate] was 0.431; that for `OC[C@H]1O[C@@H](n2cnc3c(N[C@H]4CCC[C@@H]4O)ncnc32)[C@H](O)[C@@H]1O` was 0.476.

Compound `CN(C)c1nc(N)c(C(=O)NC(=N)N)nc1Cl` [5-(N,N-Dimethyl)amiloride hydrochloride] returned a cFRET/donor change of 0.174.

For `CCN(CC)CCCCNc1ncc2cc(-c3c(Cl)cccc3Cl)c(NC(=O)NC(C)(C)C)nc2n1`, the cFRET/donor change was 0.403.

`O=c1n(CCCN2CCN(c3cccc(Cl)c3)CC2)nc2ccccn12` [Trazodone hydrochloride]: the cFRET/donor change turned out to be 0.586. For `Cn1cnc([N+](=O)[O-])c1Sc1ncnc2[nH]cnc12` [Azathioprine], the cFRET/donor change turned out to be 0.496. `NCC(O)c1ccc(O)c(O)c1` (racemic) [(±)-Norepinephrine (+)bitartrate] showed a cFRET/donor change of -0.03. Compound `c1ccc(C(NCCNC(c2ccccc2)c2ccccc2)c2ccccc2)cc1` yielded a cFRET/donor change of 0.0957.

On to `CCc1ccc(/C=C2/SC(=S)NC2=O)cc1`, for which the cFRET/donor change was -1.41. The value for `CN1[C@@H]2CC[C@H]1C[C@@H](OC(c1ccccc1)c1ccccc1)C2` [Benztropine mesylate] was 0.586. With `O=C1OC(=O)[C@H]2[C@@H]1[C@@H]1CC[C@H]2O1` [Norcantharidin] the figure was 0.251; with `CN(C)C(=O)[C@H](O)[C@H](Cc1ccccc1)NC(=O)c1cc2cc(Cl)ccc2[nH]1`, 0.332; with `Cn1c(=O)c2nc[nH]c2n(C)c1=O` [Theophylline], 0.334. For `CN1Cc2c(N)cccc2C(c2ccccc2)C1` (stereo not drawn) [Nomifensine maleate], the cFRET/donor change is -0.996. The value for `O=C1CCCC(=O)C1C(=O)c1ccc(C(F)(F)F)cc1[N+](=O)[O-]` [Nitisinone] was 0.0147; that for `CN1[C@@H]2CC[C@H]1C[C@@H](OC(=O)C(O)c1ccccc1)C2` (mixture of isomers) [DL-Homatropine hydrobromide] was 0.0655. The value for `NCCCS(=O)(=O)O` [3-Amino-1-propanesulfonic acid sodium] was -2.05; that for `Cc1cn(C2C=CC(CO)O2)c(=O)[nH]c1=O` (stereo not drawn) [2',3'-didehydro-3'-deoxythymidine] was 0.515. `O=C1Nc2ccc(I)cc2/C1=C/c1cc(Br)c(O)c(Br)c1` had a cFRET/donor change of -3. The value for `CN(C)CCC(c1ccc(Br)cc1)c1ccccn1` (racemic) [(±)-Brompheniramine maleate] was 0.0175; that for `COC1=C(OC)C(=O)c2ccccc2C1=O` [2,3-Dimethoxy-1,4-naphthoquinone] was 0.433.

`CS(=O)(=O)c1cccc(CNc2nc(Nc3ccc4c(c3)CCC(=O)N4)ncc2C(F)(F)F)c1` gave a cFRET/donor change of 2. The value for `CC(C)[N+]1(C)[C@@H]2CC[C@H]1C[C@@H](OC(=O)C(CO)c1ccccc1)C2` (stereo partly drawn) [Ipratropium bromide] was 0.299; that for `O=C(O)COCCN1CCN(C(c2ccccc2)c2ccc(Cl)cc2)CC1` (stereo not drawn) [Cetirizine dihydrochloride] was 0.511; that for `NC(N)=NCc1cccc(I)c1` [m-Iodobenzylguanidine hemisulfate] was -0.0455. `CNC(=O)[C@H]1O[C@@H](n2cnc3c(NCc4ccc(N)cc4)ncnc32)[C@H](O)[C@@H]1O` had a cFRET/donor change of 0.125. The value for `O=C(CCc1ccncc1)NNC(=O)N1Cc2ccccc2Oc2ccc(Cl)cc21` was 0.597. With `NC(C(=O)O)C(O)C(=O)O` (racemic) [DL-threo-beta-hydroxyaspartic acid] the figure was -0.112; with `COC(=O)C1=C(C)NC(C)=C(C(=O)OC2CCCN(Cc3ccccc3)C2)C1c1cccc([N+](=O)[O-])c1` (stereo not drawn) [Benidipine hydrochloride], 0.367; with `CN(C)CCC(c1ccc(Br)cc1)c1ccccn1` (single isomer, unassigned; (+)) [(+)-Brompheniramine maleate], 0.114. With `COc1cc2nc(N(C)CCCNC(=O)C3CCCO3)nc(N)c2cc1OC` (stereo not drawn) [Alfuzosin hydrochloride] the figure was 0.0541; with `CC(N)(Cc1ccc(O)cc1)C(=O)O` (racemic) [DL-alpha-Methyl-p-tyrosine], -0.224.

Take `CC(=O)NC[C@H]1CN(c2ccc(N3CCOCC3)c(F)c2)C(=O)O1` [Linezolid]: the cFRET/donor change is 0.372. The value for `Nc1ncnc2c1ncn2[C@@H]1O[C@H](COP(=O)(O)OP(=O)(O)OP(=O)(O)OP(=O)(O)OC[C@@H]2O[C@H](n3cnc4c(N)ncnc43)C(O)[C@@H]2O)[C@H](O)C1O` (stereo partly drawn) [P1,P4-Di(adenosine-5')tetraphosphate triammonium] was 0.0746; that for `NS(=O)(=O)c1cc2c(cc1Cl)N=CNS2(=O)=O` [Chlorothiazide] was 0.223. Turning to `CO[C@H]1O[C@@H]2O[C@@]3(C)CC[C@H]4[C@H](C)CC[C@@H]([C@H]1C)[C@@]24OO3` [Artemether], the cFRET/donor change turned out to be 0.954. Take `COc1cc(NS(C)(=O)=O)ccc1Nc1c2ccccc2nc2ccccc12` [Amsacrine hydrochloride]: the cFRET/donor change is 0.257. With `O=C1NCCc2[nH]c(-c3ccncc3)cc21` the figure was -0.0657; with `N[C@H](C(=O)O)[C@H](O)c1ccc(O)c(O)c1`, 0.419; with `Cc1cc(C)c(/C=C2\C(=O)Nc3ccccc32)[nH]1`, -2.59. With `COc1cc(OC)c(C=C2C(=O)Nc3ccccc32)c(OC)c1`, the cFRET/donor change stood at 0.382.

`CCOc1nc2cccc(C(=O)OC(C)OC(=O)OC3CCCCC3)c2n1Cc1ccc(-c2ccccc2-c2nn[nH]n2)cc1` (stereo not drawn) [Candesartan cilexetil] came in with a cFRET/donor change of 0.942. The value for `Oc1cc2c(c(Cl)c1O)CCNCC2c1ccccc1` (racemic) [(±)-6-Chloro-PB hydrobromide] was 2.85; that for `Cc1c(O)cccc1C(=O)N[C@@H](CSc1ccccc1)[C@H](O)CN1C[C@H]2CCCC[C@H]2C[C@H]1C(=O)NC(C)(C)C` [Nelfinavir mesylate hydrate] was -0.54; that for `OC(CCN1CCCCC1)(c1ccccc1)C1CC2C=CC1C2` (stereo not drawn) [Biperiden hydrochloride] was 0.472. Take `O=c1c(O)c(-c2ccc(O)cc2O)oc2cc(O)cc(O)c12` [Morin]: the cFRET/donor change was -3.25. With `COCCOc1cc2nc[nH]c(=O)c2cc1OCCOC` the figure was 0.343; with `C[C@H](c1ccc(F)cc1CCCC(=O)O)N(c1cc(F)ccc1F)S(=O)(=O)c1ccc(Cl)cc1`, 0.476; with `CN(CCOc1ccc(NS(C)(=O)=O)cc1)CCc1ccc(NS(C)(=O)=O)cc1` [Dofetilide], 0.532.

Values taken from the supplement of paper PMC9877034.
